# Source: the supplement of paper PMC11732987, “Enantioselective OTUD7B fragment discovery through chemoproteomics screening and high-throughput optimisation” (Communications Chemistry, 2025)
# Values without a mark were called inactive.
# What was measured:
# Assay in all cases: log2 ratio of Biotin-Ahx-Ub-VS probe labelling (fragment/DMSO); higher = less target engagement (more negative = stronger competition), active = hit call of the paper (q ≤ 0.05, log2 ratio ≤ -1)
# Settings in all cases: compound concentration: 200 uM; treatment time: 3 h
# ALG13 = biological target: T1, ALG13 (UniProt Q9NP73)
# T1 sequence (whole entry): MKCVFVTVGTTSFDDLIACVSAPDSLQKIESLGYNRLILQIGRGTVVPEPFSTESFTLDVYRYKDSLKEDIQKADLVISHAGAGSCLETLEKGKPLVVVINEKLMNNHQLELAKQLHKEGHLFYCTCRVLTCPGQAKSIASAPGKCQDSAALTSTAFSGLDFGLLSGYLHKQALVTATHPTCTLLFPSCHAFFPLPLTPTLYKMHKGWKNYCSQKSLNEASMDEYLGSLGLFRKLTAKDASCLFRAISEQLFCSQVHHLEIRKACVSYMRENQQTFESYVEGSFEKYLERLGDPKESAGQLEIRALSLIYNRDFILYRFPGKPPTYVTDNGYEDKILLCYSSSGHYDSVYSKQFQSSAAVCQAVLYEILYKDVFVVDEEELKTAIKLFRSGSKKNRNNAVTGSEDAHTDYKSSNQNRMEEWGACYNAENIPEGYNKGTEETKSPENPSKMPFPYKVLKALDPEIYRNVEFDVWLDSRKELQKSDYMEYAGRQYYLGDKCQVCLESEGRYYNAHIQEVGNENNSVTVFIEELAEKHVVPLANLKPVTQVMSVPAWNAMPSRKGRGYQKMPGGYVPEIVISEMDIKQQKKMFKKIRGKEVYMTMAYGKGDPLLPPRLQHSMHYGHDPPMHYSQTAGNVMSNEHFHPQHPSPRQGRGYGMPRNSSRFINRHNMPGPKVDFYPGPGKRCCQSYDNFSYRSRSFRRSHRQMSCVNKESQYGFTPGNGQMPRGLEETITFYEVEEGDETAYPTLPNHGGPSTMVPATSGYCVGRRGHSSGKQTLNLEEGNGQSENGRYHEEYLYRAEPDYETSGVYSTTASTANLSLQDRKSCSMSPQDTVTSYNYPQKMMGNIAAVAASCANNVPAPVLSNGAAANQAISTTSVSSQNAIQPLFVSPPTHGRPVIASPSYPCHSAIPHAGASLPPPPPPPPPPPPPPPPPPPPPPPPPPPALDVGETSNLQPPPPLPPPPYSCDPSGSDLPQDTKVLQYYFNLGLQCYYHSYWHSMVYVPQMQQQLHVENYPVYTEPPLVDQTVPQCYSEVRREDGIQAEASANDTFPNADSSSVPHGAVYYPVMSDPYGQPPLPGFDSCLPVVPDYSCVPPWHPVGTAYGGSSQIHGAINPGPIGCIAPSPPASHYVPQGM
# Summary of the method: (§1)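 Average log2 ratios of fragment over vehicle were obtained by unpaired t-test from global-median-normalised Spectronaut label-free quantities. Proteins with ≥2 unique peptides were included. HEK293T lysate (495 µg per sample) was treated in triplicate with fragment at 200 µM or vehicle for 3 h, then with Biotin-Ahx-Ub-VS at 0.5 µM final for 1 h, and labelled DUBs were NeutrAvidin-enriched and run by diaPASEF LC-MS/MS.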
# ATXN3 = ATXN3 (UniProt P54252)
# Chain of ATXN3 (P54252 whole entry): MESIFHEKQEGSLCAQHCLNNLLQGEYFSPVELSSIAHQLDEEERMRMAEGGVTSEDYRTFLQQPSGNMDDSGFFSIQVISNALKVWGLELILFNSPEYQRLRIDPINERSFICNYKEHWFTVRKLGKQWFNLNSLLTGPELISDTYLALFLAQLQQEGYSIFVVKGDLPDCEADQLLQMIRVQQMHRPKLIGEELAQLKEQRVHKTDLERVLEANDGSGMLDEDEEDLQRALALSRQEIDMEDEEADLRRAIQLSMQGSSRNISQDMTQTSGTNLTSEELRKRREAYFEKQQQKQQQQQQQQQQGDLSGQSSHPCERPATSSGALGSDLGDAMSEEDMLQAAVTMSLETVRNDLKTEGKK
# Summary of the method: as §1
# BAP1 = biological target: T2, BAP1 (UniProt Q92560)
# T2 sequence (whole entry): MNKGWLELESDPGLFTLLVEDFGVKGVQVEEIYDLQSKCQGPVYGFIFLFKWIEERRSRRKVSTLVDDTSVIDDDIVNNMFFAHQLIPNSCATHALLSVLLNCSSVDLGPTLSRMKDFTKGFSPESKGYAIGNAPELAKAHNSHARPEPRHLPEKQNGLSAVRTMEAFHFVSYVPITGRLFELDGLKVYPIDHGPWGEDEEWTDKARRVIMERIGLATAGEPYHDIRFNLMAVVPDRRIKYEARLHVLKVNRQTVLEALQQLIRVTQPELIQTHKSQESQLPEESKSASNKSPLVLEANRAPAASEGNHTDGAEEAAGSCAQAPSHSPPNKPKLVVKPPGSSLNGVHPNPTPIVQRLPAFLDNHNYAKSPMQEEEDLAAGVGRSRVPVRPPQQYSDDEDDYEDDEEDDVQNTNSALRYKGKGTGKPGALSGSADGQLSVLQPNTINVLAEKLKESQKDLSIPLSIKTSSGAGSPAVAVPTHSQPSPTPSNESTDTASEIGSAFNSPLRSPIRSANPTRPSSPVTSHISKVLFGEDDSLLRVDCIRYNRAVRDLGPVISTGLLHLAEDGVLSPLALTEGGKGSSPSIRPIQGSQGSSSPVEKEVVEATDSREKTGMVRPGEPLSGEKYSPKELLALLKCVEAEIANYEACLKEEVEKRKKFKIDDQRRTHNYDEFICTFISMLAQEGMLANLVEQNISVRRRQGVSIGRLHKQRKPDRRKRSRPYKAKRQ
# Summary of the method: as §1
# EIF3F = EIF3F (UniProt O00303)
# Chain of EIF3F (O00303 whole entry): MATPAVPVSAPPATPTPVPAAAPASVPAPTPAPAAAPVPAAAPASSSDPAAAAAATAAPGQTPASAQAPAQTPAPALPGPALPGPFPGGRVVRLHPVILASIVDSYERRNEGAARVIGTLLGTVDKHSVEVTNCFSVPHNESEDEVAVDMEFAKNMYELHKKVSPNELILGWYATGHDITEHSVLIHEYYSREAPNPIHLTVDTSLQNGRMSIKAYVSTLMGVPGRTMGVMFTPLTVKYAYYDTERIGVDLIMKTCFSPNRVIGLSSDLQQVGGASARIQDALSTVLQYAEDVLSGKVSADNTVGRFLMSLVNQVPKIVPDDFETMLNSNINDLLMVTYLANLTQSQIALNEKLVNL
# Summary of the method: as §1
# EIF3H = EIF3H (UniProt O15372)
# Chain of EIF3H (O15372 whole entry): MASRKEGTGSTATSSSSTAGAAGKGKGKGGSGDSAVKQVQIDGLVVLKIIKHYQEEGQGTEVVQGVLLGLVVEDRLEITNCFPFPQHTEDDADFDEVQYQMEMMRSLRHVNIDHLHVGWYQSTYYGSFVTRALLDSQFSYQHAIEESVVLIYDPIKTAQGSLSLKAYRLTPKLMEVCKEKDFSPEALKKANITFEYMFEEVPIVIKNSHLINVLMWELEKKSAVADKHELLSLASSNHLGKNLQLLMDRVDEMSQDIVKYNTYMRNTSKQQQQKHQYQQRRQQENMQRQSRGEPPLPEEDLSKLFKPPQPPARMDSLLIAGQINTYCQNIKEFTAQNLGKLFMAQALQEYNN
# Summary of the method: as §1
# FAM105A = biological target: T3, FAM105A (UniProt Q9NUU6)
# T3 sequence (whole entry): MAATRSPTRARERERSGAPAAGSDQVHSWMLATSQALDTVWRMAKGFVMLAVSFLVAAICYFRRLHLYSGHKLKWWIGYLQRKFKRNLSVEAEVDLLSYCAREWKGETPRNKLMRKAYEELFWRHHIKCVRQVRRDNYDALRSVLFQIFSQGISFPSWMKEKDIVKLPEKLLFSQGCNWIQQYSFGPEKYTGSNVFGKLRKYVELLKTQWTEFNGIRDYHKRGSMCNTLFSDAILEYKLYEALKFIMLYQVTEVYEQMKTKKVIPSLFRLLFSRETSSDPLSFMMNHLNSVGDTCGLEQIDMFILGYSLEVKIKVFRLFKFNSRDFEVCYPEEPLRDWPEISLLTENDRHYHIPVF
# Summary of the method: as §1
# OTUB1 = OTUB1 (UniProt Q96FW1)
# Chain of OTUB1 (Q96FW1 whole entry): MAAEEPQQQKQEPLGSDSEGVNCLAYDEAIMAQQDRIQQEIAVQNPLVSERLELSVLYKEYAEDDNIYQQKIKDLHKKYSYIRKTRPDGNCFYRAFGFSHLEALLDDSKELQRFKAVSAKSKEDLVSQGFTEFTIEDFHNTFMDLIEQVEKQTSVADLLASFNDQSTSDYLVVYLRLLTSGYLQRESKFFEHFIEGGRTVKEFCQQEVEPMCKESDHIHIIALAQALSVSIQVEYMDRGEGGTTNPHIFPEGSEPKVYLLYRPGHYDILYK
# Summary of the method: as §1
# OTUD4 = biological target: T4, OTUD4 (UniProt Q01804)
# T4 sequence (whole entry): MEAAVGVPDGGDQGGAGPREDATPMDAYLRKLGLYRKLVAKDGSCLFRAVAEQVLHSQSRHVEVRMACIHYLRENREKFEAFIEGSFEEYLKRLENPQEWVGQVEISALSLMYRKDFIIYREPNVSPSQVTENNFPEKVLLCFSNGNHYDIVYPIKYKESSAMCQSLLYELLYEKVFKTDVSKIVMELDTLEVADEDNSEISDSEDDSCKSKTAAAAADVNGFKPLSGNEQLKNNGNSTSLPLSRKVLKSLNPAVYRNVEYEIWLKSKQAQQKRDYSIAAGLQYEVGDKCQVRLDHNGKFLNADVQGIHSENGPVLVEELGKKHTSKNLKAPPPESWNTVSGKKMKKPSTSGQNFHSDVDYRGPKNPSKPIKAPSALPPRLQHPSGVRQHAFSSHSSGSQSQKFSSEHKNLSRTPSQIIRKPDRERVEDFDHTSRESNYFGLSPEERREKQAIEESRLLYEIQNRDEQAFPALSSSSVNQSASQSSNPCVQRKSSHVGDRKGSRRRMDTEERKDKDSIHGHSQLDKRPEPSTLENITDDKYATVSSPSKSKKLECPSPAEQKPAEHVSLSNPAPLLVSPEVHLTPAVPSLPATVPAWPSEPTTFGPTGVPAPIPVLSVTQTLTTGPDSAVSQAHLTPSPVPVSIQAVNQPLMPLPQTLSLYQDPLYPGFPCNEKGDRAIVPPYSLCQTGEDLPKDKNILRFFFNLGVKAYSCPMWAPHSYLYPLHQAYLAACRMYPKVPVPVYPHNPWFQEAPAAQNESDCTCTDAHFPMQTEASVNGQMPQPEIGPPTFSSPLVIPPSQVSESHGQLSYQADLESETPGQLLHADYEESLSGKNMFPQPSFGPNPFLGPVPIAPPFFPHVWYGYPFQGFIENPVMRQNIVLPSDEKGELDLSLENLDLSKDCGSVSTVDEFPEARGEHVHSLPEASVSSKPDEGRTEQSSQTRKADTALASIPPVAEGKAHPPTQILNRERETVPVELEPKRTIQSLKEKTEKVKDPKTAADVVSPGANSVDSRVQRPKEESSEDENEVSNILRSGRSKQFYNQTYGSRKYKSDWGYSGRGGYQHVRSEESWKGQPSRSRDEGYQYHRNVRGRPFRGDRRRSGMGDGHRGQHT
# Summary of the method: as §1
# OTUD5 = biological target: T5, OTUD5 (UniProt Q96G74)
# T5 sequence (whole entry): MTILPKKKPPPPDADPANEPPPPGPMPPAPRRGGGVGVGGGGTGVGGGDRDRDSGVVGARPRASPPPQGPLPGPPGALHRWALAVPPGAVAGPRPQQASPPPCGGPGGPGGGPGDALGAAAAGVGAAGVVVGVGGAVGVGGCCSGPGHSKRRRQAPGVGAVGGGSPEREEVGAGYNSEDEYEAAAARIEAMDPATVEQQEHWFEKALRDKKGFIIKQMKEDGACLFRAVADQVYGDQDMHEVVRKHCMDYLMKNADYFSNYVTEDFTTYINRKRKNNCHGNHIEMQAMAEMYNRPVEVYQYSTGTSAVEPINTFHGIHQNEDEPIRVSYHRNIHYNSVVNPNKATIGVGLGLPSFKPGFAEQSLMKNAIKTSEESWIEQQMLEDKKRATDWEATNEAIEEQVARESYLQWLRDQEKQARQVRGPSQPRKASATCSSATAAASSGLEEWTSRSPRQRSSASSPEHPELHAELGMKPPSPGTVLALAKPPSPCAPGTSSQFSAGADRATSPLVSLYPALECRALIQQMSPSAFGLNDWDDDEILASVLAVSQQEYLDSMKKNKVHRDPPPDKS
# Summary of the method: as §1
compound,measurement,setting,value
Cl.O=C(CCl)N1CCC(n2nc3ccccc3n2)CC1,log2 ratio of Biotin-Ahx-Ub-VS probe labelling,ALG13,-0.254
same,log2 ratio of Biotin-Ahx-Ub-VS probe labelling,ATXN3,-1.1 (active)
same,log2 ratio of Biotin-Ahx-Ub-VS probe labelling,BAP1,-2.08 (active)
same,log2 ratio of Biotin-Ahx-Ub-VS probe labelling,EIF3F,-0.315
same,log2 ratio of Biotin-Ahx-Ub-VS probe labelling,EIF3H,-0.151
same,log2 ratio of Biotin-Ahx-Ub-VS probe labelling,FAM105A,0.315
same,log2 ratio of Biotin-Ahx-Ub-VS probe labelling,OTUB1,-0.67
same,log2 ratio of Biotin-Ahx-Ub-VS probe labelling,OTUD4,-0.134
same,log2 ratio of Biotin-Ahx-Ub-VS probe labelling,OTUD5,-0.494
